Drawing on the supplement of paper PMC6555819, this text covers PBM binding z-score for six sequences.

Test in all cases: PBM binding z-score (relative to random genomic background probes); higher = stronger binding; sequences stand for … in GC…GCGATTGACAGCGTAGAATGAAGG
The subject of test [1] is FXR:RXRa (NR concentration 270 nM, RXRa partner concentration 90 nM). The essentials:
(§1)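 Custom Agilent 4×180K protein-binding microarrays carried double-stranded probes. Their 34-nt variable regions held direct-repeat seeds, single-nucleotide variants, half-site ablations and random human genomic background sequences. Arrays were incubated 1 h with ligand-free nuclear receptor dimers in PBS pH 7.4, 2% milk, 0.02% Triton X-100, 1 mM DTT, 0.2 mg/mL BSA and 0.4 mg/ml salmon testes DNA. Antibodies against each partner (one per run) detected binding, and scanned fluorescence was regression-normalized. Binding z-scores use random background probes as reference.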

The test system of test [2] is LXRa:RXRa (NR concentration 270 nM, RXRa partner concentration 90 nM). The essentials:
as §1

In test [3] the test system is LXRa homodimer (NR concentration 270 nM). The essentials: as §1
The test system of test [4] is LXRb:RXRa (NR concentration 270 nM, RXRa partner concentration 90 nM). The essentials: as §1
The test system of test [5] is LXRb homodimer (NR concentration 270 nM). The essentials:
as §1

The subject of test [6] is PPARa:RXRa (NR concentration 270 nM, RXRa partner concentration 90 nM). The essentials: as §1
Test [7] concerns PPARg:RXRa (NR concentration 180 nM, RXRa partner concentration 90 nM). The essentials: as §1
The subject of test [8] is PPARg:RXRa 270nM:90nM, anti-RXR (NR concentration 270 nM, RXRa partner concentration 90 nM). The essentials:
as §1

The test system of test [9] is PPARg:RXRa 30nM:10nM, anti-RXR (NR concentration 30 nM, RXRa partner concentration 10 nM). The essentials: as §1
For test [10], the system named is PPARg:RXRa 90nM:30nM, anti-RXR (NR concentration 90 nM, RXRa partner concentration 30 nM). The essentials:
as §1

Test [11] relates to PPARg:RXRa DBDmut IVT, anti-RXR (DBD mutation: RXRa K156A/R161A, NR concentration 270 nM, RXRa partner concentration 90 nM). The essentials: as §1
The subject of test [12] is PPARg:RXRa IVT, anti-PPARg (NR concentration 270 nM, RXRa partner concentration 90 nM). The essentials:
as §1

Test [13] has as its system PPARg DBDmut:RXRa IVT, anti-PPARg (DBD mutation: PPARg1 K132A/R137A, NR concentration 270 nM, RXRa partner concentration 90 nM). The essentials:
as §1

In test [14] the test system is PPARg DBDmut IVT, anti-PPARg (DBD mutation: PPARg1 K132A/R137A, NR concentration 270 nM). The essentials: as §1
For test [15], the system named is PPARg homodimer (NR concentration 180 nM). The essentials:
as §1

Test [16] has as its system PXR:RXRa (NR concentration 270 nM, RXRa partner concentration 90 nM). The essentials:
as §1

For test [17], the system named is PXR homodimer (NR concentration 270 nM). The essentials:
as §1

Test [18] deals with RARa:RXR (NR concentration 270 nM, RXRa partner concentration 90 nM). The essentials: as §1
Test [19] relates to RARa homodimer (NR concentration 270 nM). The essentials:
as §1

The test system of test [20] is RARb:RXRa (NR concentration 270 nM, RXRa partner concentration 90 nM). The essentials: as §1

In the case of GCATATAGGTAATCCAAGGTGAAAGTCCGATTGT, the PBM binding z-score in [1] is 2.37; in test [2] it was 2.66; in test [3] it was 0.0628; in test [4] it was 0.738; in test [5], -0.267; in [6], 1.76. For the same sequence, the PBM binding z-score in test [7] was 1.15; in test [8], 1.24; in [9] it was 0.358; in [10], 0.949; in test [11] it was 4.62; in test [12] it was 3.17. Moreover, the PBM binding z-score worked out at 0.831 in [13]; 0.665 in [14]; 1.03 in test [15]; 0.638 in test [16]; 0.241 in test [17]; 1.53 in [18]. The PBM binding z-score came out at 0.647 in [19] and 0.51 in [20].

In the case of CCTCGGAGGACAACAGGAGCTCAGAGCTGCCAGA, the PBM binding z-score in test [1] was -0.156; in test [2], -0.474; in test [3], -0.523; in [4], -0.921; in [5] it was -0.933; in [6], -0.767. The PBM binding z-score is -0.107 in [7]; -1 in test [8]; -0.714 in test [9]; -0.999 in [10]; 0.0652 in test [11]; -0.614 in test [12]. For the same sequence, the PBM binding z-score in test [13] was -1.06; in [14] it was -2.08; in test [15], -0.744; in test [16], -0.836; in test [17], -0.522; in test [18], -0.894. In addition, the PBM binding z-score in test [19] is -0.387; in test [20], 0.83.

Consider TCATATAGGTAAAAGGTAAAAGTCGGTGTGGTAA, for which the PBM binding z-score in [1] came to 1.72; in test [2], 1.53; in [3], 0.146; in test [4], 1.47; in test [5], 0.114; in test [6] it was 4.59. Moreover, the PBM binding z-score was 7.89 in test [7]; 7.76 in [8]; 7.87 in [9]; 8.16 in test [10]; 5.05 in test [11]; 4.32 in test [12]. In addition, the PBM binding z-score stood at 0.348 in test [13]; 1.01 in test [14]; 1.81 in test [15]; 1.39 in test [16]; 0.507 in test [17]; 1.78 in test [18]. Moreover, the PBM binding z-score was 2.04 in [19] and 0.854 in test [20].

Turning to AGAACCAGGGCACGCTGAGTTGATAGCAGAGTAG, the PBM binding z-score was -0.172 in test [1]; 0.136 in test [2]; -0.611 in [3]; -0.397 in [4]; -1.03 in test [5]; 1.29 in test [6]. For the same sequence, the PBM binding z-score was 1.55 in test [7]; 1.19 in test [8]; -0.116 in test [9]; 0.466 in test [10]; 4.22 in test [11]; 3.95 in [12]. In addition, the PBM binding z-score was 0.0191 in test [13]; -0.605 in test [14]; -0.0465 in test [15]; 0.357 in [16]; -0.341 in [17]; 0.14 in [18]. For the same sequence, the PBM binding z-score in [19] is -0.234; in test [20], 1.34.

As for ATGGAAAGGTCGACGAGGTGAGTATACACCGTTT, the PBM binding z-score in test [1] was 4.39; in test [2] it was 3.03; in test [3], -0.133; in test [4], 2.47; in test [5], 0.238; in test [6], 4.12. Further, the PBM binding z-score in test [7] was determined as 2.69; in test [8] it was 2.93; in test [9], 1.17; in [10], 1.95; in test [11], 0.338; in [12], 1.89. Moreover, the PBM binding z-score in test [13] came out at 0.736; in test [14] it was 1.01; in [15], 1.38; in test [16] it was 2.96; in [17] it was 0.609; in test [18], 3.54. Also, the PBM binding z-score in test [19] stood at 0.422; in [20] it was 3.73.

In the case of ATCTCTAGGCAAAGATAGTTCAGTGAATGCAAAT, the PBM binding z-score is -0.415 in test [1]; 0.271 in test [2]; 0.124 in test [3]; -0.207 in test [4]; 0.263 in [5]; -0.233 in [6]. Further, the PBM binding z-score was 0.154 in test [7]; -0.151 in [8]; -0.0446 in [9]; -0.153 in test [10]; 0.0233 in test [11]; 0.0871 in test [12]. In addition, the PBM binding z-score is 0.389 in test [13]; 0.566 in [14]; -0.0165 in test [15]; -0.0478 in test [16]; 0.35 in test [17]; -0.456 in test [18]. The PBM binding z-score in test [19] stood at 0.524; in test [20] it was 0.211.
